Screening results from PubChem.
Sampled rows, rich in hits. Any-hit rate of the full collection: about 4.6%.
TRHR enhancer: allosteric enhancers of human TRH receptor | TRHR cells, fluo-8 calcium fluorescence, EC20 TRH enhancement | P34981 | AID 493056 | enhancement, % at 2 µM | 360,000 compounds, 0.66% hits; in the data active means enhancement above about 30%
Target sequence (P34981 whole entry, looked up): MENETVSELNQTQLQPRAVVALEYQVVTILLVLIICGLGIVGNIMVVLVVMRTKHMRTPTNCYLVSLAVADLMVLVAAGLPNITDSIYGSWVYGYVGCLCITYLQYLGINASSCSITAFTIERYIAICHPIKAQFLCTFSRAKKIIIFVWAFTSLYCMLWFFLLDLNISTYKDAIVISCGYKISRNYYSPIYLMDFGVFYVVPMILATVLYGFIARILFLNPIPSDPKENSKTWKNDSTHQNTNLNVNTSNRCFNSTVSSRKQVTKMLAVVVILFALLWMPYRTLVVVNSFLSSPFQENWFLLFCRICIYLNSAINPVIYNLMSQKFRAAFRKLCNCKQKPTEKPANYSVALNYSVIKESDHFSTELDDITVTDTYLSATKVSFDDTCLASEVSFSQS
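Enhancer read-out: after compound pinning and an initial kinetic agonist-mode read, an EC20 of TRH (10 nM final) was injected and fluo-8 calcium signal (Ex 480/Em 530) followed at 1 s/cycle for 100 cycles in TRHR-expressing cells.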
D1 agonist: agonists of human D1 dopamine receptor; HEK293 T-REx D1 cells, calcium flux, agonist mode; activation, % at 2 µM; 360,000 compounds, 1% hits; AID 504660
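Tetracycline-induced HEK293 TREx D1 cells, force-coupled to calcium signalling, were dye-loaded with a no-wash calcium kit. Compound was pin-added after a 10 s baseline. Fluorescence was read kinetically at 1 cycle/s for 180 s, with calcium rises flagged as agonism.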
D1 potentiator: human D1 dopamine receptor positive modulation; potentiation, % at 10 µM; 360,000 compounds, 0.036% hits; HEK293 TREx D1 cells, calcium flux, dopamine EC20 potentiation; P21728; AID 504651; in the data active means potentiation above about 30%
TRHR agonist: activates the human TRH receptor; activation, % at 2 µM; 360,000 compounds, 0.18% hits; TRHR cells, calcium flux fluo-8, FDSS agonist mode; AID 493084
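Steps: seed TRHR cells overnight; add fluo-8 no-wash Ca dye, RT 30 min–1.5 h; record 10 s baseline; pin-transfer compounds; monitor fluorescence 1 cycle/s for the agonist window. Calcium increases flag candidate agonists.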
D1 antagonist: antagonists of human D1 dopamine receptor; activity change, negative = inhibition, % at 10 µM; HEK293 TREx D1 cells, calcium flux, dopamine EC80; hits give low values; P21728; 360,000 compounds, 3.2% hits; in the data active means activity change below about -30%
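Compound effects on dopamine-evoked calcium signalling were measured in tetracycline-induced HEK293 Trex D1 cells. Dopamine at EC80 followed a 180 s compound pre-read, and fluorescence was tracked kinetically for 180 s more.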
Large screens that a line does not name were inactive; ! = not active in a repeat. Unless noted, no stated cut-off is given here; in the data, active means activation above about 30%; inactive means the rest.

CN(C)c1ccc(/C=c2\sc3n(c2=O)CCCN=3)cc1	D1 agonist 46
CCCCOC(=O)c1cccc(NC(=O)/C=C/c2ccccc2Cl)c1	none
Cc1ccc(N/N=C(\C#N)C(N)=S)c(C)c1	D1 agonist 37.0, D1 antagonist -34.9
Oc1ccc(-c2cc(-c3ccc(O)cc3)nc(-c3ccccc3)n2)cc1	D1 antagonist -40
CCCc1nn2c(=O)cc(COC(=O)c3ccccc3NC(=O)c3ccc(Cl)cc3)nc2s1	none
CN(C)Cc1cc(CCNC(=O)c2ccc(Cl)cc2)ccc1O	D1 antagonist -37
Cc1ccc(C(=O)CSc2ncnc3ccccc23)o1	none
CSc1ccc(C(=O)C2CCCN(C(=O)c3cccnc3SC)C2)cc1 (stereo unspecified)	D1 antagonist -31.8
COc1ccc2c(c1)O[C@@H](c1cccc(C(F)(F)F)c1)[C@H](OC(=O)N[C@H]1CCCc3ccccc31)C2=O	none
CSc1ccc(NC(=O)C2CCN(c3ncccn3)CC2)cc1	none
CCOc1ccc(OCC)c(S(=O)(=O)N2CCCCC2)c1	none
Cc1cc(N)n(-c2ccccn2)n1	none
COCCCn1c(=O)c2sccc2n2c(CCCC(=O)Nc3cc(C)cc(C)c3)nnc12	none
Cc1cc(-c2ccc(C)c(S(=O)(=O)NCCCN3CCN(c4ccccc4)CC3)c2)on1	D1 antagonist -77
NC(=O)c1cc(Cl)cn(-c2ccccc2)c1=O	D1 antagonist -47.8 (no result: D1 potentiator)
COc1ccc([N+](=O)[O-])cc1NC(=O)c1ccccc1SC	D1 antagonist -43.5
CN(C)c1ccc(NC(=O)CN2CCC(O)(c3ccccc3)CC2)cc1	none
COc1ccc(C(=O)NCC(=O)OCC(=O)N2CCCc3ccccc32)cc1	TRHR enhancer 37.1
Cc1oc(CC(C)C)cc1C(=O)NCCCC(=O)O	none
N#CCN=C(c1ccccc1)c1ccccc1	D1 antagonist -47
Cc1ccc(NC(=O)Cn2c(=O)n(Cc3nc(C)no3)c(=O)c3cc4c(cc32)OCO4)c(C)c1	none
Cc1cccc(N2CCN(C(=O)CS(=O)(=O)Cc3nc(-c4ccccc4C)oc3C)CC2C)c1 (stereo unspecified)	none
COC(=O)C(/C=N/OCc1ccc([N+](=O)[O-])cc1)NC(=O)c1cccc(Cl)c1 (stereo unspecified)	D1 agonist 41
Cc1nc2ccn(Cc3ccco3)c(=O)c2cc1C(=O)N1CCN(c2ccccc2F)CC1	none
CCOCC(O)CNc1ccccc1 (stereo unspecified)	none
CCc1ccccc1NC(=O)c1cn(C)c(=O)c2ccccc12	D1 antagonist -68.9
O=C(CNC(=S)N(Cc1ccccc1F)C1CCCCC1)NCC1CCCO1 (stereo unspecified)	D1 antagonist -45.5
Cc1csc(CNc2ncnc3ccc(-c4cccnc4)cc23)c1	none
CC1=C(C(=O)Nc2ccccc2C)C(c2cccnc2)n2nc(SCc3ccccc3)nc2N1 (stereo unspecified)	D1 antagonist -37.7
COc1ccc([C@H]2CC(=O)C=C(c3cccc(OC(F)(F)F)c3)C2)cc1	D1 antagonist -30.1
N/C(=N\OC(=O)Cc1cccs1)c1ccccc1	D1 antagonist -38.2
CCOc1cc(S(=O)(=O)n2ccc(C)n2)ccc1Br	D1 antagonist -37
O=C(NCCn1ccc2ccccc21)c1cccc([N+](=O)[O-])c1	D1 antagonist -37
COc1ccc(-c2cc(C)no2)cc1S(=O)(=O)NCCCN1CCN(c2ccccc2)CC1	D1 antagonist -33
O=C(CCc1nc(-c2ccccc2)no1)Nc1cc(C(F)(F)F)ccc1Cl	D1 agonist 61
CCOc1cc(C(=S)N2CCOCC2)ccc1OS(=O)(=O)c1ccc(OC)cc1	none
Cc1cccc(Oc2nc3ccccn3c(=O)c2/C=C(\C#N)c2nc3ccccc3s2)c1C	none
O=C(NCCc1ccccc1)c1ccc(CSc2nc3ccncc3n2Cc2cccc(F)c2)cc1	D1 agonist 58.6, D1 antagonist -35.1
Cc1ccc2nc(NC(=O)C3CC(=O)N(Cc4ccco4)C3)sc2c1 (stereo unspecified)	TRHR enhancer 36
CCCS(=O)(=O)c1nc(S(=O)(=O)c2ccc(C)cc2)c(N(CC)CC)s1	none
COc1cc(N)c(C(=O)c2nccc3cc(OC)c(OC)cc23)cc1OC	none
O=C(CN1C(=O)/C(=C\c2cccc(Cl)c2)Oc2ccccc21)N1CCN(c2ccccn2)CC1	none
CN1CCc2c(sc(NC(=O)c3cc4cc([N+](=O)[O-])ccc4s3)c2C(N)=O)C1	none
COc1cccc(CN2CCN(CCc3ccccc3)C(CCO)C2)c1OC (stereo unspecified)	none
COc1ccc(CCn2c(C3CCCCC3)nc3c(c(=O)c4ccccc4n3C)c2=O)cc1OC	none
COCCNC(=O)/C(C#N)=C/c1c(N2CCN(C)CC2)nc2c(C)cccn2c1=O	none
CCOc1ccc(C2=NNC(c3cccs3)=Nc3ccc(OC)cc32)cc1OCC	none
Cc1ccc2c(n1)sc1c(-c3ccc(Br)cc3)c(C#N)c(N)nc12	D1 antagonist -31
Cc1ccc(N2CC(=O)N(NC(=O)c3sc4nc(C)cc(C)c4c3N)CC2=O)cc1	TRHR enhancer 38
CC(=O)c1ccc(NC(=O)CSc2nccn2C2CCCC2)cc1	none
CCCCC(C(=O)N/N=C/c1ccccn1)C(=O)N/N=C/c1ccccn1	TRHR enhancer 35
CCOC(=O)c1sc2ncn(CC(=O)Nc3cccc(C)c3)c(=O)c2c1C	D1 antagonist -35
Cc1cccnc1NC(=O)Nc1cccc(Cl)c1	TRHR enhancer 32
O=C(Nc1ccc(CN2CCCCC2)cc1)c1cccc(F)c1	none
O=C(CNC(=O)c1ccc(Cl)cc1Cl)OCC(=O)N1CCCC1	none
O=C(Nc1ccc(N2CCCC2)c(Cl)c1)c1ccco1	none
Cc1ccccc1NCN1C(=O)C2CCC(C)(C1=O)C2(C)C (stereo unspecified)	none
COc1ccc(N2CC(NC(=O)COc3ccc(F)cc3)CC2=O)cc1OC (stereo unspecified)	D1 agonist 86 (no result: D1 antagonist)
Cc1ccc(S(=O)(=O)c2cn(CC(=O)Nc3ccc4c(c3)OCO4)c3ccc(F)cc3c2=O)cc1	none
O=C(O)c1nn(-c2cccc(Cl)c2)c(=O)cc1O	D1 antagonist -44
CC(C)NC(=NCc1ccc(Cl)cc1Cl)Nc1ccccc1	D1 agonist 46
CCN(CC(=O)Nc1c(F)cccc1F)C(=O)c1cc(C)nc2ccccc12	none
Cc1ccc(N2C(=O)N(CC(=O)N(C)Cc3ccccc3)C(=O)C2C)cc1 (stereo unspecified)	D1 agonist 38.7, D1 antagonist -55.0
CCCSCCCNC(=O)CN1C(=O)COc2ccc(S(=O)(=O)N3CCCC3)cc21	D1 antagonist -37.8!
OCCN1CN=C(Nc2nc3ccccc3o2)NC1	D1 antagonist -42
